# From PubChem
# The list is not random: actives were taken first. Their share in the collection is about 4.7%.
# HSF1 activator = increases HSF-1 driven luciferase reporter signal | 300,000 compounds, 1.7% hits | NIH3T3-HGL HSF-1 luciferase reporter, MG132, 8 h; 100% = twice DMSO control signal | activation, % at 9 µM;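 active = mean replicate activation of at least 50% with a set share of replicates each reaching 50%; inconclusive = only one of those two conditions met; inactive = mean below 50% and too few replicates reaching it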;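 note: 0% = median of the neutral control wells and 100% = twice that signal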
# HSF1 inhib = HSF1 inhibition | AID 2098 | 300,000 compounds, 0.77% hits | NIH3T3-HGL HSE-luciferase, MG132-induced, luminescence 8 h; stronger effect = lower value | activity change, negative = inhibition, % at 7.5 µM (by protocol);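 active = more than half of replicate wells show activity change below -50%, luminescence cut by over half; inconclusive = some wells, but at most half, below -50%; inactive = no replicate well below -50%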;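 note: luciferase reports HSF-1 transcriptional activity via heat shock element; 0% = median of DMSO wells and -100% = zero luminescence signal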
# HSP90 refold inh = blocks HSP90-mediated luciferase refolding in reticulocyte lysate | Rabbit reticulocyte lysate, luciferase refolding luminescence, 3 h | inhibition, % at 5.6 µM | 290,000 compounds, 0.91% hits;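 active = inhibition above the screen-wide mean plus 3 SD, computed separately per campaign, cut at about 16% in these data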;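 note: 0% = DMSO wells and 100% = 60 µM geldanamycin wells; inhibitors lower the luminescence because luciferase stays unfolded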
# TWEAK Fn14 block = blocks TWEAK-Fn14 interaction in a reporter cell assay. TWEAK-stimulated Fn14 reporter cells, luciferase luminescence, 8 h. inhibition, % at 10 µM. 360,000 compounds, 2% hits; in the data active = inhibition above about 50%
# EBV LMP1 NFkB = Epstein-Barr LMP1 NF-kappaB reporter inhibition; LMP1-induced NF-kappaB luciferase reporter cells, luminescence; AID 504558; 350,000 compounds, 0.69% hits; inhibition, % at 12.5 µM; in the data active = inhibition above about 41%; inconclusive = no clear call, values can overlap the other calls;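 note: 0% = neutral control wells and 100% = reference inhibitor control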
# TROY signal inh = blocks TROY-dependent signaling in reporter cells | Q293 LMP1-TROYcd NF-kB luciferase reporter, 4 h | 360,000 compounds, 0.98% hits | AID 1347056 | inhibition, % at 10 µM;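 active = compounds whose plate-normalised and pattern-corrected inhibition of the luciferase reporter signal at the single screening dose is 50% or more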
# Active calls of the source: *; u = inconclusive; x = no result given.
SMILES,HSF1 activator,HSF1 inhib,HSP90 refold inh,TWEAK Fn14 block,EBV LMP1 NFkB,TROY signal inh
O=S(=O)(Nc1nc2ccccc2nc1Nc1ccc(N2CCOCC2)cc1)c1cc(Cl)ccc1Cl,-0.2,-7.9,2.6,80.1*,9.3,61.4*
S=C(NCc1ccccn1)Nc1cccc(Cl)c1,59.8*,27.9,-2.5,-6.1,-14.4,-22.2
COc1ccc(CN2CCC[C@]3(N[C@H](c4ccccc4)[C@@H]4C(=O)N(Cc5ccccc5)C(=O)[C@@H]43)C2=O)cc1,x,x,x,3.4,-2.2,7.3
CC1=C(C(=O)OCc2ccc3c(c2)OCO3)C(c2ccccc2)NC(=O)N1 (stereo not given),-55.4,u,2.6,87.4*,68.7*,58.6*
CC(O)CNc1nc2sc3c(c2c(=O)n1Cc1ccco1)CCCCC3 (stereo not given),-36.8,-23.8,7.0,-30.0,-11.4,-17.3
O=c1c2ccccc2oc2ccc(C#CC3(O)CCCCC3)cc12,-87.2,-86.1*,x,98.3*,-11.9,88.7*
COc1ccc(S(=O)(=O)NC(=O)C2(C)CCN2C(=O)Cc2cc(C)cc(C)c2)cc1 (stereo not given),x,x,x,3.6,x,-8.4
CN(C)C(=O)c1c(NC(=O)c2ccco2)sc2c1CCCCC2,-29.0,-24.3,9.5,29.9,5.6,65.0*
Cc1ccc2nc(CSc3nc(C)ccc3C#N)[nH]c2c1,-64.7,-58.5*,6.9,69.3*,-127.8,44.5
COc1cc(NC(=O)c2ccnc(N)c2)cc(C(=O)Nc2cccc(C(F)(F)F)c2)c1,-25.6,0.3,x,-20.3,5.1,-28.8
Cn1c2ccc(F)cc2c2ncn(CCN3CCOCC3)c(=O)c21,159.9*,78.5,3.5,4.3,2.4,-17.8
Fc1ccc2c(c1)[C@H]1OCC[C@H]1[C@@H](c1ccco1)N2,-2.9,1.9,-2.7,-13.2,-2.3,-37.0
Cn1ccc2cc(-c3ccc4ncnc(NCc5cccs5)c4c3)ccc21,x,x,x,55.0*,9.7,12.1
Cc1ccc(S(=O)(=O)N2CCCCC2)cc1NC(=O)CNc1ccccc1N1CCCC1=O,x,x,x,12.4,41.7*,2.8
CCOC(=O)c1c(C)[nH]c(C(=O)COC(=O)C2CC2)c1C,x,x,x,-1.3,-17.3,-42.9
O=S(=O)(CCSc1ccccn1)c1nc2ccccc2s1,15.3,12.1,-3.5,61.2*,-1.0,33.6
Cc1cc(Br)cn2c(Cc3ccsc3)c(C(C)(C)C)nc12,x,x,x,13.4,x,-4.2
CCOc1ccccc1C=C1CCc2ccccc2C1=O,x,x,x,-27.7,-3.9,-25.2
N#CCCCSc1nnc(CSc2nc3ccccc3s2)n1-c1ccccc1,6.8,-4.7,-0.6,18.6,-6.7,17.7
O=C(CCNS(=O)(=O)c1cccc2nsnc12)NCc1cccs1,-83.1,-80.2*,10.9,11.8,5.4,11.8
COc1ccc(C(=O)CC(=O)C(=O)Nc2ccc(C)cc2Cl)cc1,u,16.3,-0.1,51.6*,6.5,-14.2
CCN1CC(CN(C)Cc2nc(COc3ccccc3)no2)CC1=O (stereo not given),54.8*,22.9,-2.9,-5.9,2.7,5.3
COc1cccc(CN(C)C(=O)c2cc(COc3ccc4ncccc4c3)on2)c1,2.7,-5.1,2.7,59.5*,-0.7,40.9
Cc1ccccc1CN(c1ccc(C(=O)NCc2cccnc2)cc1)S(C)(=O)=O,-11.7,-5.8,0.8,6.0,52.0*,-3.2
CCCS(=O)(=O)NC(=O)C1(C)CCN(C(=O)c2ccc(OC)cc2)C1 (stereo not given),x,x,x,-8.1,x,4.0
SMILES,HSF1 activator,HSF1 inhib,HSP90 refold inh,TWEAK Fn14 block,EBV LMP1 NFkB,TROY signal inh
CC(=O)c1ccc(NC(=O)CCC(=O)OCC(F)(F)C(F)F)cc1,12.0,-0.7,16.6*,-6.4,1.9,22.4
Cc1ccc2c(=O)n3c(nc2c1)C(Cc1ccccc1)NC(=O)c1cc2ccccc2cc1-3 (stereo not given),x,x,x,18.5,5.9,4.2
CN(c1ccccc1)c1nc(N)c([N+](=O)[O-])c(N2CCCCCC2)n1,77.8*,50.7,-0.5,-18.9,-3.8,-2.8
CC(C)NCC(O)COc1cccc2[nH]ccc12 (stereo not given),x,x,-0.4,-15.1,-3.2,-9.0
COc1ccccc1C1(CC(=O)O)CCOC(C)(C)C1 (stereo not given),-11.3,0.5,-1.2,-12.3,68.5*,13.1
CC(c1ccccc1)c1nnc(NC(=O)Nc2ccccc2F)s1 (stereo not given),7.2,11.1,-1.1,-22.0,46.1*,-11.8
Cc1ccc(NC(=S)NCc2ccccn2)cc1,-37.2,-23.5,7.2,2.4,-3.9,-23.6
Cc1ccc(CNC(=O)COc2cc(O)c3c(c2)OC(C)(C)CC3=O)cc1,2.0,1.3,-5.5,-29.9,6.2,7.2
COC(=O)c1ccc2nc(-c3ccc(F)cc3)c(CC3CCCCC3)n2c1,x,x,x,-3.0,x,-39.7
Cc1noc(/C=C/Nc2ccc(F)cc2F)c1[N+](=O)[O-],41.9,12.5,-0.2,-5.9,-50.2,-15.4
Cc1nc2cc(NCc3cc([N+](=O)[O-])ccc3O)ccc2n1Cc1ccccc1,21.4,1.8,3.3,53.4*,0.4,79.6*
N#CCc1ccc(NC(=O)Nc2cccc3ccccc23)cc1,-82.2,-77.6*,1.6,-19.8,-3.2,9.7
O=C(O)c1cccc(NC(=O)c2ccccc2)c1,x,x,x,-17.5,7.4,-61.0
Cc1ccc(SCC(=O)NC2CCS(=O)(=O)C2)cc1C (stereo not given),x,x,x,1.9,4.1,-33.0
Cc1cc(C2=NNC(=NC3CC3)SC2)c(C)n1Cc1ccco1,x,x,0.2,61.1*,78.6*,16.0
CN(C)S(=O)(=O)c1ccc(C(=O)Nc2nnc(-c3cccs3)o2)cc1,3.9,0.0,0.2,-5.2,1.0,-32.5
O=C(CSc1c(Cl)cccc1Cl)N1CCC(c2nc3ccccc3s2)CC1,-6.5,-3.9,-1.5,18.5,5.2,51.3*
COc1ccccc1N1CCN(C(=O)C(CC(C)C)NC(=O)C2CCCCC2)CC1 (stereo not given),55.2*,18.1,-0.6,9.4,2.3,-14.8
CCOC(=O)C1(C)CCCN(C(=O)c2ccccc2C(F)(F)F)C1 (stereo not given),x,x,x,-11.0,x,-4.9
O=c1ccc2ccc(OCc3ccccc3)cc2o1,59.0*,13.7,-4.2,-18.2,-32.4,-61.0
Cc1oc(-c2cc(F)ccc2F)nc1CN1CCC(C(=O)N2CCOCC2)CC1,1.0,0.3,-2.7,-1.7,-6.2,3.4
Cc1ccc2c(CC(=O)Nc3ccc4nc(N5CCOCC5)sc4c3)coc2c1,x,x,x,-2.3,1.4,-9.7
